About 750 (4.2%) of roughly 18,000 compounds were called active. About 13% were inconclusive and are not listed. The call rests on the fitted dose curve; tested in HEK293 cells. The sample as a whole holds a higher share of actives than the screen did.
On the % scale 0 is the no-effect control and ±100 the full control effect; potency means the concentration at half of the fitted maximal effect.

The assay in a line: qHTS for Inhibitors of binding or entry into cells for Lassa Virus. Particulars: Lassa virus pseudotyped entry inhibition, cell-based qHTS; series mostly up to 49.2 µM; activity change, negative = inhibition: at the top concentration. (In general: qHTS replaces the single test concentration by a dilution series.)
`Nc1nc2c(nc(Cl)n2C2OC(CO)C(O)C2O)c(=O)[nH]1` (configuration not stated): the “activity change, negative = inhibition” value is -8.45% (inactive).

`CCCCC/C=C\C/C=C\CCCCCCCCCC(=O)NCC(=O)O`: the activity change, negative = inhibition result is “inactive”.

For `COC12CC[C@@]3(C[C@@H]1C(C)(O)C(C)(C)C)[C@H]1Cc4ccc(O)c5c4[C@@]3(CCN1CC1CC1)[C@H]2O5` (some centres not stated), the Potency is 28.2 µM (active).

`CC(=O)Oc1c2c(c3c(c1CC=C(C)C)O[C@@]14C(=CC5CC1C(C)(C)OC4(C/C=C(\C)C(=O)O)C5=O)C3=O)OC(C)(CCC=C(C)C)C=C2` (some centres not stated): the Potency was 6.31 µM (active).

Take `CCc1noc(C)c1C(=O)NCCN1Cc2cc(OC)ccc2OC(CC)C1` (configuration not stated): the “activity change, negative = inhibition” value was -8.14% (inactive).

For `COC1=C[C@H](C(=O)N[C@H]2CCCC[C@H]2NC(C)=O)[C@H](C)[C@@H](c2ccccc2)CC1=O`, the “activity change, negative = inhibition” value is -1.51% [at 8.59 µM] (inactive).

For the compound `O=C(NCc1ccco1)O[C@@H]1C(=O)c2cc(Br)ccc2O[C@H]1c1ccc2c(c1)OCO2`, the “activity change, negative = inhibition” value was -1.63% (inactive).

In the case of `CC[C@@]12C=C(/C=C/c3ccccc3)[C@](CC)(C1)[C@H](c1ccccc1)CC2=O`, the “activity change, negative = inhibition” value is 4.3% (inactive).

Regarding `CC[N+](C)(CC)CCC[n+]1c(-c2ccccc2)c2cc(N)ccc2c2ccc(N)cc21`, the Potency was 3.16 µM (active).

On to `CC(C)CNc1cccc2c1S(=O)(=O)N[C@H](CC(C)C)CO2`, for which the “activity change, negative = inhibition” value was 23.9% (inactive).

Take `CN(Cc1cccc2ncccc12)C(=O)c1cnn(-c2nccc(-c3ccccc3F)n2)c1C1CC1`: the Potency was 12.6 µM (active).

`C=CCC(C)(O)c1ccco1` (configuration not stated): the “activity change, negative = inhibition” value is -0.27% (inactive).

For `CN(C)CCc1c[nH]c2ccc(Cn3cncn3)cc12`, the “activity change, negative = inhibition” value is 5.48% (inactive).

`O=C(C1CCCCC1)N1C[C@H](O)[C@H](n2cc(-c3ccc(F)cc3)nn2)C[C@@H]1c1ccccc1`: the “activity change, negative = inhibition” value is -16.6% (inactive).

For `Cc1ccc(-c2ncc(Cl)cc2-c2ccc(S(C)(=O)=O)cc2)cn1`, the “activity change, negative = inhibition” value was -8.61% (inactive).

As for `CCCCCCCC/C=C\CCCCCCCC(=O)OC[C@H](CO)OC(C)=O`, the activity change, negative = inhibition entry is “inactive”.

As for `CCCC[C@]12Cc3cc(C#N)ccc3[C@H](O1)c1c(cc(-c3ccccc3)oc1=O)O2`, the activity change, negative = inhibition is 20.3% [at 8.59 µM] (inactive).

As for `COc1ccc(-c2c(C)cc3oc(=O)cc(-c4ccccc4)c3c2C)cc1F`, the “activity change, negative = inhibition” value is 8.65% (inactive).

Consider `COc1cccc(CN2CCC3(CC2)c2ccccc2[C@@H](NC(=O)c2ccccc2OC)[C@@H]3O)c1`, for which the “activity change, negative = inhibition” value was -19.8% (inactive).

As to `O=C1C(c2ccccn2)=[N+]([O-])c2ccccc21`, the “activity change, negative = inhibition” value is 1.18% (inactive).

As to `Cc1cc2oc(=O)cc(-c3ccccc3)c2c(C)c1/C=C/c1ccc(F)cc1`, the “activity change, negative = inhibition” value was -26.5% (inactive).

Take `COc1ccc(CCNc2ncnc3sc(C(=O)N4CCCC4)c(C)c23)cc1OC`: the “activity change, negative = inhibition” value was -8.35% (inactive).

`CC(O)[C@@H](N)C(=O)O` (some centres not stated): the “activity change, negative = inhibition” value was -10.8% (inactive).

Consider `CCOC(=O)Cn1c(=O)sc2cccc(Cl)c21`, for which the “activity change, negative = inhibition” value was -6.52% (inactive).

Take `c1ccc2c(c1)[I+]c1ccccc1-2`: the Potency is 0.891 µM (active).

Turning to `COc1cccc([C@@H]2Oc3ccc(Br)cc3C(=O)[C@H]2OC(=O)NCc2ccc3c(c2)OCO3)c1`, the “activity change, negative = inhibition” value is -0.946% (inactive).

With `O=C1NC(CC(=O)N2CCC(n3c(C4CCC4)nc4cccnc43)CC2)c2ccccc21` (configuration not stated), the “activity change, negative = inhibition” value was -11.6% (inactive).

Source of the values: PubChem BioAssay AID720533 (National Center for Advancing Translational Sciences (NCATS), 2013).
